We go through 8 compounds from PubChem BioAssay (NCI).

Among the test systems are SK-MEL-2 melanoma; EKVX NSCLC; SN12C renal; UO-31 renal; TK-10 renal; ACHN renal; CAKI-1 renal; A498 renal; CCRF-CEM leukemia; MOLT-4 leukemia; SR leukemia; RPMI-8226 leukemia; OVCAR-8 ovarian; OVCAR-5 ovarian; SK-OV-3 ovarian; IGROV1 ovarian; OVCAR-3 ovarian; HS 578T breast; NCI/ADR-RES ovarian; OVCAR-4 ovarian.
Experiment in all cases: NCI-60 one-dose screen, 48 h (100 = growth as untreated, 0 = no growth, -100 = all killed)
Holding throughout (conditions): 10 µM unless noted

Compounds without any hit were thinned out: in the full panel of roughly 83,000, 20% have a hit.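 Values shown are percent growth following 48 h exposure of cells in 96-well plates to a single concentration of compound; below 10 was considered active.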 Values without a mark were called inactive. Calls of active or inactive are those of the source.

In the case of `COC(=O)c1c(C(=O)OC)c2c3ccccc3c3ccccc3n2c1C(=O)C(C)(C)C`, the growth in the test with SK-MEL-2 melanoma is 83.4%; in the test with EKVX NSCLC it was 96.2%; with SN12C renal, 87.3%; in the test with UO-31 renal, 75.4%; in the test with TK-10 renal it was 105%; with ACHN renal, 82%. The growth was 60.7% with CAKI-1 renal; 132% in the test on A498 renal; 65.6% in the test on CCRF-CEM leukemia; 45.7% with MOLT-4 leukemia; -17.3% (active) in the test with SR leukemia; 47.2% in the test with RPMI-8226 leukemia. For the same compound, the growth with OVCAR-8 ovarian was 90.5%; in the test on OVCAR-5 ovarian, 97.9%; in the test with SK-OV-3 ovarian it was 122%; in the test with IGROV1 ovarian, 96.3%; in the test on OVCAR-3 ovarian it was 112%; in the test with HS 578T breast it was 69.4%. For the same compound, in the test on NCI/ADR-RES ovarian, the growth was 83.3%.

With `COc1cc(/C=C/C(=O)c2cnn(-c3cc(=O)[nH]c4ccc(Br)cc34)c2C)cc(OC)c1OC`, the growth in the test on SK-MEL-2 melanoma is -59.6% (active); in the test with EKVX NSCLC, -57.8% (active); in the test on SN12C renal it was -7.58% (active); in the test on UO-31 renal, -80.7% (active); with TK-10 renal, 1.77% (active); with ACHN renal it was -34.9% (active). Further, the growth with CAKI-1 renal is -4.42% (active); in the test on A498 renal, 6.24% (active); with CCRF-CEM leukemia, -19.6% (active); in the test on MOLT-4 leukemia, -12.3% (active); in the test on SR leukemia, -15.2% (active); in the test on RPMI-8226 leukemia it was -23.7% (active). Also, the growth with OVCAR-5 ovarian was -68% (active); with OVCAR-4 ovarian, 25.6%; in the test on SK-OV-3 ovarian, 19.5%; in the test on IGROV1 ovarian, -59.8% (active); in the test on OVCAR-3 ovarian, -59.1% (active); in the test on HS 578T breast, 54.1%. The growth with NCI/ADR-RES ovarian was -26.8% (active).

Regarding `N#CC1=C(c2ccco2)Nc2c(c(-c3ccccc3)nn2-c2ccccc2)C12C(=O)Nc1ccc(Br)cc12` (stereo unspecified), the growth in the test with SK-MEL-2 melanoma is 87%; in the test with EKVX NSCLC, 56.2%; with SN12C renal it was 5.11% (active); in the test on UO-31 renal it was 59.8%; in the test with TK-10 renal, 65.9%; in the test with ACHN renal, 49.3%. Moreover, the growth with CAKI-1 renal is 55.9%; with A498 renal it was 124%; in the test with CCRF-CEM leukemia, 35.5%; in the test with MOLT-4 leukemia it was 36.2%; in the test on SR leukemia, 31.9%; in the test on RPMI-8226 leukemia, 47.8%. In addition, the growth in the test on OVCAR-5 ovarian was 74.9%; in the test with OVCAR-4 ovarian, 41.6%; with SK-OV-3 ovarian it was 80%; in the test with IGROV1 ovarian it was 67%; with OVCAR-3 ovarian, 42.5%; with HS 578T breast, 6.01% (active). Moreover, the growth in the test with NCI/ADR-RES ovarian was 29.9%.

Turning to `N#CC1=C(c2ccco2)Nc2c(c(-c3ccccc3)nn2-c2ccccc2)C12C(=O)Nc1ccc(Cl)cc12` (stereo unspecified), the growth in the test on SK-MEL-2 melanoma is 80.2%; with EKVX NSCLC, 24.2%; in the test with SN12C renal, -44.4% (active); in the test on UO-31 renal it was 43.1%; in the test on TK-10 renal it was -15.4% (active); with ACHN renal, 8.94% (active). Besides, the growth in the test with CAKI-1 renal is 33%; in the test on A498 renal, 135%; with CCRF-CEM leukemia it was 25%; with MOLT-4 leukemia, 34.8%; in the test on SR leukemia it was -2.37% (active); in the test with RPMI-8226 leukemia it was 49.8%. For the same compound, the growth with OVCAR-8 ovarian was -29.1% (active); in the test with OVCAR-5 ovarian, 53.5%; in the test with SK-OV-3 ovarian it was 55.3%; in the test with IGROV1 ovarian it was 39.2%; in the test on OVCAR-3 ovarian, -27.2% (active); with HS 578T breast it was -22.9% (active). Further, the growth with NCI/ADR-RES ovarian is -3.42% (active).

Consider `C#CCN(C)CCCOc1ccc(N(C)C(=O)c2cc(C(C)C)c(O)cc2O)cc1Cl`, for which the growth was -6.01% (active) in the test with SK-MEL-2 melanoma; 15.9% in the test on EKVX NSCLC; 11.5% in the test on SN12C renal; 16.5% in the test with UO-31 renal; 21.4% with TK-10 renal; 15.7% in the test with ACHN renal. The growth was 16.6% with CAKI-1 renal; 39.7% in the test with A498 renal; 13.9% in the test with CCRF-CEM leukemia; -14% (active) in the test on MOLT-4 leukemia; -13.5% (active) in the test on SR leukemia; 8.9% (active) in the test on RPMI-8226 leukemia. Besides, the growth in the test with OVCAR-8 ovarian was 9.81% (active); in the test on OVCAR-5 ovarian it was 29.4%; in the test with SK-OV-3 ovarian, 16.2%; with IGROV1 ovarian, 11.4%; in the test with OVCAR-3 ovarian, 30.7%; in the test on HS 578T breast, 26.3%. In the test on NCI/ADR-RES ovarian, the growth is -5.62% (active).

For the compound `COc1ccc2[nH]c(O)c(N=Nc3nc(-c4ccc(Cl)cc4)cs3)c2c1`, the growth in the test with SK-MEL-2 melanoma is 14%; in the test on EKVX NSCLC, -3.25% (active); with SN12C renal, -69.2% (active); with UO-31 renal, -61.4% (active); in the test on TK-10 renal, 7.57% (active); in the test with ACHN renal, -79.1% (active). Besides, the growth in the test with CAKI-1 renal is -37.6% (active); with A498 renal, -89.7% (active); in the test with CCRF-CEM leukemia it was 15.7%; in the test with MOLT-4 leukemia it was -16.5% (active); with SR leukemia, 5.78% (active); in the test on OVCAR-8 ovarian, -64.4% (active). Further, the growth was 10.3% in the test with OVCAR-5 ovarian; -49.9% (active) with OVCAR-4 ovarian; -38.4% (active) in the test on SK-OV-3 ovarian; -90.4% (active) in the test on OVCAR-3 ovarian; 9.33% (active) in the test on HS 578T breast; -37.4% (active) in the test on NCI/ADR-RES ovarian.

On to `O=C(c1ccc(Cl)cc1)C1[C@H](c2ccccc2Cl)[C@@H](c2ccccc2)NC12C(=O)Nc1ccc(Br)cc12` (stereo partly specified), for which the growth in the test with SK-MEL-2 melanoma is -89.9% (active); in the test with EKVX NSCLC, -42.2% (active); in the test with SN12C renal it was -83.9% (active); in the test with UO-31 renal it was -97.5% (active); in the test on TK-10 renal, -2.31% (active); with ACHN renal it was -69.2% (active). Besides, the growth in the test with CAKI-1 renal was -47.6% (active); in the test on A498 renal, -48% (active); with MOLT-4 leukemia it was -24.5% (active); with SR leukemia, -54.4% (active); in the test with RPMI-8226 leukemia it was 2.44% (active); in the test on OVCAR-8 ovarian, -76.9% (active). Also, the growth in the test on OVCAR-5 ovarian was -91.5% (active); in the test on OVCAR-4 ovarian it was -33.3% (active); in the test on SK-OV-3 ovarian, -7.68% (active); in the test with IGROV1 ovarian it was -59.8% (active); in the test on OVCAR-3 ovarian, -48.3% (active); in the test with HS 578T breast it was -36% (active). Moreover, the growth in the test on NCI/ADR-RES ovarian is -87% (active).

As to `CN1C(=O)C(O)(CC(=O)c2cc3ccccc3oc2=O)c2ccccc21` (stereo unspecified), the growth in the test with SK-MEL-2 melanoma is 111%; in the test on EKVX NSCLC, 90.1%; in the test on SN12C renal, 88.8%; in the test on UO-31 renal, 57.3%; in the test with TK-10 renal, 116%; in the test on ACHN renal it was 98.1%. The growth was 86.1% in the test with CAKI-1 renal; 162% with A498 renal; 92% in the test with CCRF-CEM leukemia; 83.4% in the test with MOLT-4 leukemia; 71.3% in the test on SR leukemia; 107% in the test on OVCAR-8 ovarian. Moreover, the growth was 107% in the test on OVCAR-5 ovarian; 99.9% with OVCAR-4 ovarian; 94.9% in the test on SK-OV-3 ovarian; 97.7% in the test with IGROV1 ovarian; 90.5% in the test on OVCAR-3 ovarian; 99% with HS 578T breast. Besides, in the test with NCI/ADR-RES ovarian, the growth is 98.7%.
